For twelve molecules, z-score and composite z-score results are on record in PubChem BioAssay.

SMILES strings stand for the structures. Calls of active or inactive are those of the source. Unless noted, the rule behind the calls is not given here.

A short description of assay [1]: resazurin metabolic signal in HepG2 cells – cell-based, resazurin fluorescence, 24 h, PK04 Diversity Set, profiling panel (AID 1172). Note: test concentration not given here. To be noted: HepG2 viability, higher = more signal. (In general: The colour change of resazurin is a common sign of viable cells or microbes.)
A short description of assay [2]: budding yeast growth changes without added modifier – OD600, strain BY4716, 24 h, basal condition, primary screen (AID 1173). Particulars: S. cerevisiae BY4716 growth, OD600, 24 h; higher = more signal, called active from +8 up or from −8 down.
Assay [3] can be described thus: viability profiling in MM1S myeloma cells – cell-based, resazurin fluorescence, basal, 24 h, PK04 Diversity Set, profiling panel (AID 1174).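 Note: MM1S multiple myeloma cell line; test concentration not given here.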 Particulars: higher = more signal, called active from +8 up or from −8 down.
The target of assay [4] is Dihydroorotate dehydrogenase (quinone), mitochondrial (Plasmodium falciparum (isolate 3D7)) (UniProt Q08210). Description: inhibition of P. falciparum DHODH – biochemical, C-terminal His tag, absorbance 600 nm, primary screen (AID 1175).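 Note: recombinant parasite enzyme with a five histidine tag at its C terminus; test concentration not given here.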 Particulars: PfDHODH enzyme, DCIP absorbance 600 nm; higher = more signal, called active from +8 up or from −8 down.
Assay [5] can be described thus: inhibition of PAO1 biofilm formation – strain PAO1, LB-PBS medium, absorbance 600 nm, primary screen (AID 1176). Note: test concentration not given here. To be noted: P. aeruginosa PAO1 growth/biofilm, A600, 12 h; higher = more signal.
Assay [6] in a line: growth modulation of vineyard yeast isolate – strain RM11-1a, OD600, basal, 24 h, primary screen (AID 1177).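 Note: cultures grown under basal conditions with no added stressor; test concentration not given here.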 To be noted: S. cerevisiae RM11-1a growth, OD600, 24 h; higher = more signal, called active from +8 up or from −8 down.
A short description of assay [7]: growth of efflux-deficient E. coli DRC39 – strain DRC39, OD650, 24 h, E. coli filamentation inducers, primary screen (AID 1178).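 Note: growth measured as culture turbidity by optical density at 650 nm; test concentration not given here.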 To be noted: E. coli DRC39 acrAB, higher = more signal, called active from +8 up or from −8 down.
A short description of assay [8]: growth of efflux-deficient E. coli DRC39 – strain DRC39, OD650, 48 h, E. coli filamentation inducers, primary screen (AID 1179).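 Note: screen aims at cell division blockers that make cells filament.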 Particulars: E. coli DRC39 delta-acrAB growth, higher = more signal, called active from +8 up or from −8 down.
A short description of assay [9]: viability profiling in RPMI8226 myeloma cells – cell-based, resazurin fluorescence, basal, 24 h, PK04 Diversity Set, profiling panel (AID 1180).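 Note: RPMI8826 multiple myeloma cell line at 5000 cells per well; test concentration not given here.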 Particulars: higher = more signal.
In assay [10] the target is E3 ubiquitin-protein ligase XIAP (Homo sapiens) (UniProt P98170). Description: small molecules binding XIAP protein – biophysical, small-molecule microarray, fluorescence 635 nm, primary screen (AID 1181).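 Note: score merges 667 nm emission and signal to noise over triplicate slides.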 To be noted: higher = more signal.
Sequence of E3 ubiquitin-protein ligase XIAP (Homo sapiens) (P98170 whole entry, looked up): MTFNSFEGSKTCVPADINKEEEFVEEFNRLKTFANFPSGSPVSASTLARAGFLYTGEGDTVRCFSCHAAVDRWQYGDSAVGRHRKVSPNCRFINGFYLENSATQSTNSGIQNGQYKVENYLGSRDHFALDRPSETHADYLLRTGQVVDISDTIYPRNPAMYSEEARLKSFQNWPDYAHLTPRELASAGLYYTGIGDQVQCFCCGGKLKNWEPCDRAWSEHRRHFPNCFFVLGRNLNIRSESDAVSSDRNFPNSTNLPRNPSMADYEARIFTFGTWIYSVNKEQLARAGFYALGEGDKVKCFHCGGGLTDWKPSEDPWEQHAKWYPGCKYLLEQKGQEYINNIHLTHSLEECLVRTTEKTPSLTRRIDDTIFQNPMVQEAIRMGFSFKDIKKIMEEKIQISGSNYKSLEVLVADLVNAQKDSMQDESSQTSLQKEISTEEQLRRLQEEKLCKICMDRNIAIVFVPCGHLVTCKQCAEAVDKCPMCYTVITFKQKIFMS

Sequence of Dihydroorotate dehydrogenase (quinone), mitochondrial (Plasmodium falciparum (isolate 3D7)) (Q08210 whole entry, looked up): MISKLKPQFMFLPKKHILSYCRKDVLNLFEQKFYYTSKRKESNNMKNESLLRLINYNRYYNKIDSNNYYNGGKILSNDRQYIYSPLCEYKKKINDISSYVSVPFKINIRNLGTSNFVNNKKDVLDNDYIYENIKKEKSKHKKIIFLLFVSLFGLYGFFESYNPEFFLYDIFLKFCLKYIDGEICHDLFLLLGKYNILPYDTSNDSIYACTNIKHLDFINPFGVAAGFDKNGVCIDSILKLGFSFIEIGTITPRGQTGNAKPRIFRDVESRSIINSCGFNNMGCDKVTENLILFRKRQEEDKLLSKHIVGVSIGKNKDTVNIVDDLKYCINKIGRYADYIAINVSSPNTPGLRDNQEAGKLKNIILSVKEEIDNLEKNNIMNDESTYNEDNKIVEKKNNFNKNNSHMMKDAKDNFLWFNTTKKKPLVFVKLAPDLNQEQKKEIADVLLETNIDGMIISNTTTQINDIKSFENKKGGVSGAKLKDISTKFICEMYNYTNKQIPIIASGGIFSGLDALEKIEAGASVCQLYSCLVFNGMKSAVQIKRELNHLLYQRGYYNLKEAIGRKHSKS

Consider `C#CCCCON=C1C[C@@H](O)[C@@H](O)[C@@H]2[C@@H]3C(=O)N(c4ccc(F)cc4F)C(=O)[C@@H]3CC[C@H]12`, for which the z-score in assay [1] was 0.63; in assay [2], -0.98 (inactive); in assay [3], 0.475 (inactive); in assay [5], 0.577 (inactive); in assay [6], -1.67 (inactive); in [7] it was 0.335 (inactive). Further, the results for the z-score in [8] and in assay [9] were 0.537 (inactive) and 0.817, respectively. Moreover, the composite z-score is -0.31 (inactive) in assay [4] and 0.199 in assay [10].
As for `CC(CCN1CCc2nc(-c3ccccc3)c(-c3ccccc3)cc2C1)=NOC[C@@H](O)COCc1ccco1`, the z-score in assay [1] is -1.2; in [2], -2 (inactive); in [3] it was -1.88 (inactive); in [5] it was -0.0417 (inactive); in assay [6], 0.358 (inactive); in [7] it was 0.943 (inactive). Also, the values for the z-score in assay [8] and in [9] were 1.14 (inactive) and -1.31, respectively. The values for the composite z-score in assay [4] and in [10] were -0.727 (inactive) and 0.239, respectively.
Turning to `Cc1cc2c(nc1C)CCCCN2CC(C)ON=C1[C@H]2CCn3c(=O)n(-c4ccccc4)c(=O)n3[C@H]2[C@H](O)[C@@H]2O[C@H]12` (stereo not given in full), the z-score was -1.22 in assay [1]; -0.683 (inactive) in assay [2]; -3.13 (inactive) in assay [3]; -0.525 (inactive) in [5]; 0.722 (inactive) in assay [6]; 0.588 (inactive) in assay [7]. Further, the results for the z-score in assay [8] and in [9] were 1.2 (inactive) and -0.459, respectively. Moreover, the results for the composite z-score in assay [4] and in assay [10] were -0.498 (inactive) and -0.327, respectively.
In the case of `COC(=O)[C@H](C)NC(=O)CCC1CC(OC(=O)NCc2ccc3c(c2)OCO3)CC2(CCCC(COC(=O)NCC3CCCCC3)O2)O1` (stereo not given in full), the z-score is 0.635 in [1]; 0.415 (inactive) in [2]; 0.138 (inactive) in assay [3]; -0.388 (inactive) in assay [5]; 1.13 (inactive) in [6]; 0.49 (inactive) in assay [7]. The z-score in [8] was 0.139 (inactive); in assay [9] it was -0.119. Also, the composite z-score was 0.981 (inactive) in assay [4] and 0.104 in assay [10].
Take `C[C@@H]1C=CCC(=O)OC[C@H]2O[C@@H](C=C[C@@H]2O)[C@H](C)C=CCC(=O)OC1`: the z-score in assay [1] was -0.444; in assay [2] it was -1.03 (inactive); in [3], 0.324 (inactive); in assay [5], 0.565 (inactive); in assay [6] it was -2.26 (inactive); in assay [7], 0.577 (inactive). For the same molecule, the z-score is 0.205 (inactive) in assay [8] and -0.667 in assay [9]. In addition, the figures for the composite z-score in [4] and in assay [10] were -0.793 (inactive) and -0.0826, respectively.
Regarding `CCOC(=O)[C@H](CC(C)C)NC(=O)CCC1CC(OC(=O)NCc2cccc3ccccc23)CC2(CCCC(COC(=O)NCC3CCCCC3)O2)O1` (stereo not given in full), the z-score is 0.865 in assay [1]; -0.0452 (inactive) in [2]; 1.27 (inactive) in assay [3]; -1.45 (inactive) in [5]; -0.288 (inactive) in assay [6]; -0.765 (inactive) in [7]. Besides, the values for the z-score in assay [8] and in assay [9] were -0.0838 (inactive) and 0.463, respectively. The composite z-score in assay [4] is -2.33 (inactive); in [10] it was -0.0333.
As to `CCOC(=O)NN=C1C[C@@H](O)[C@@H](O)[C@@H]2[C@@H]3C(=O)N(c4ccc(F)cc4F)C(=O)[C@@H]3CC[C@@H]12`, the z-score was 1.06 in [1]; 0.559 (inactive) in assay [2]; 0.514 (inactive) in assay [3]; 0.118 (inactive) in [5]; 0.916 (inactive) in [6]; 0.239 (inactive) in assay [7]. The figures for the z-score in assay [8] and in assay [9] were -0.559 (inactive) and 0.562, respectively. Also, the composite z-score is -0.0225 (inactive) in assay [4] and -0.0663 in [10].
Take `CO[C@@H]1COC(=O)CC=C[C@@H](C)[C@@H]2C=C[C@H](O)[C@@H](COC(=O)CC=C[C@H]1C)O2`: the z-score in [1] was 0.807; in [2] it was -1.65 (inactive); in assay [3] it was 0.992 (inactive); in assay [5] it was 0.765 (inactive); in assay [6], -0.72 (inactive); in assay [7], 0.619 (inactive). The z-score in assay [8] is 0.799 (inactive); in assay [9] it was 0.366. The figures for the composite z-score in [4] and in [10] were -0.0239 (inactive) and 0.0177, respectively.
Regarding `CO[C@H]1COC(=O)CC=C[C@H](C)[C@@H](OC)COC(=O)[C@@H](C)COC(=O)CC=C[C@@H]1C`, the z-score is -0.0033 in [1]; -1.2 (inactive) in [2]; 0.277 (inactive) in assay [3]; -0.92 (inactive) in [5]; -0.288 (inactive) in assay [6]; 0.224 (inactive) in [7]. Besides, the results for the z-score in assay [8] and in assay [9] were -0.979 (inactive) and 0.721, respectively. The composite z-score is 0.151 (inactive) in assay [4] and -0.142 in assay [10].
In the case of `CCOC(=O)[C@H](CC(C)C)NC(=O)CCC1CC(OC(=O)NCc2cccc3ccccc23)CC2(CCCC(COC(=O)NCc3ccncc3)O2)O1` (stereo not given in full), the z-score in [1] is -0.232; in [2] it was -0.101 (inactive); in assay [3] it was 0.192 (inactive); in assay [5], 0.368 (inactive); in assay [6] it was 0.559 (inactive); in [7], 1.1 (inactive). For the same molecule, the z-score in [8] was 0.399 (inactive); in [9], -0.404. In addition, the composite z-score in assay [4] was 0.0964 (inactive); in assay [10], -0.105.
In the case of `C#CCCCON=C1C[C@@H](O)[C@@H](O)[C@@H]2[C@@H]3C(=O)N(Cc4ccccc4)C(=O)[C@@H]3CC[C@@H]12`, the z-score is 0.71 in assay [1]; -0.878 (inactive) in [2]; 0.736 (inactive) in [3]; -0.601 (inactive) in assay [5]; -0.0952 (inactive) in assay [6]; 0.777 (inactive) in [7]. The z-score is 1.2 (inactive) in assay [8] and 0.886 in assay [9]. For the same molecule, the values for the composite z-score in assay [4] and in [10] were -1.23 (inactive) and -0.267, respectively.
As for `CCCNC(=O)OC[C@H]1O[C@H](CCON=Cc2ccc(C(=O)N3[C@H](c4ccc(C)cc4)[C@@H](C)CC[C@H]3C(=O)OC)cc2)C=C[C@@H]1Oc1ccc(OC)cc1`, the z-score is -0.73 in assay [1]; 1.85 (inactive) in [2]; -0.686 (inactive) in [3]; 0.511 (inactive) in [5]; 0.729 (inactive) in assay [6]; 0.567 (inactive) in assay [7]. The z-score in assay [8] was 0.353 (inactive); in [9], -0.203. Also, the figures for the composite z-score in assay [4] and in [10] were 0.415 (inactive) and 0.0623, respectively.
